About 83,000 compounds went through this panel and 20% of them were active in at least one assay; those are over-represented in the sample as a whole.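 How to read the values: 0–100, growth inhibition (40 = 60% inhibited); 0, no net growth; -100 to 0, cell death (-40 = 40% of starting cells died; -100 = all dead).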 A number with no mark means an inactive call. Activity calls are given as the source filed them. The calls were made as follows: active = growth percent below 10; inactive = the rest.
These compounds were tested on NCI-H23 lung (assay: NCI-60 one-dose screen, 48 h (100 = growth as untreated, 0 = no growth, -100 = all killed)). Conditions: 10 µM unless noted.

SMILES	growth
CCCCN(CCCC)c1ccc(C(=N)c2ccc(N(CCCC)CCCC)cc2)cc1	-77% (active)
Clc1ccc(-c2nc3ccccc3s2)cc1Cl	94.2%
Cc1nc2c3c(ncn2n1)Oc1c(c(=O)[nH]c2ccccc12)C3c1ccc(Cl)cc1 (stereo not drawn)	103%
O=C(NNC(=S)Nc1ccccc1)c1cc2ccc1CCc1ccc(cc1)CC2	74.8%
O=C(Nc1ccc2c(c1)OCCO2)C(=O)c1c[nH]c2ccccc12	24.5%
COc1ccc2c(c1)C(c1cc(OC)c3c(c1)OCO3)C1=C(COC1=O)N2 (stereo not drawn)	38.2%
Fc1ccc(Nc2nc(NCCNc3ccnc4cc(Cl)ccc34)nc(N3CCOCC3)n2)cc1	93%
S=c1[nH]nc(-c2cc3ccc2CCc2ccc(cc2)CC3)n1-c1ccccc1	98%
CC(C)(C)NCCC(O)c1cc2c(Cl)cc(Cl)cc2c2cc(C(F)(F)F)ccc12 (stereo not drawn)	-78.6% (active)
COc1ccc2cc(-c3ccc(-c4ccc(C(=N)N)cc4)s3)ccc2c1	107%
CCN(CC)CCC(CNc1c2ccc(Cl)cc2nc2ccc(OC)cc12)c1ccccc1 (stereo not drawn)	34.1%
Cc1ccc(S(=O)(=O)C2=C3C(=C(c4ccccc4)c4ccccc43)CN(S(=O)(=O)c3ccc(C)cc3)C2)cc1	47.1%
Cc1ccc(S(=O)(=O)NCCNc2nccc(-c3c(-c4cccc(N)c4)nc4sccn34)n2)cc1	91.7%
CC(C)NCCCNC1=C(Cl)C(=O)c2ccccc2C1=O	16.3%
COc1cccc(CC(C)=C(c2ccc(OCCN(C)C)cc2)c2ccc(OCCN(C)C)cc2)c1	70%
S=c1[nH]nc(-c2cc3ccc2CCc2ccc(cc2)CC3)n1C1CC1	97.8%
COc1ccc(Nc2[nH]n3c(=O)cc(-c4ccccc4)nc3c2C(=O)Nc2ccc(C)cc2)c(OC)c1	88.7%
O=c1[nH]c2ccc(Br)cc2c2c1C(c1ccc(Cl)cc1)c1c(ncn3nc(-c4ccco4)nc13)O2 (stereo not drawn)	76.1%
COc1cc(-c2nn(-c3cccc(NC(=O)Nc4cc(C(F)(F)F)cc(C(F)(F)F)c4)c3)cc2-c2ccncc2)ccc1Cl	-3.3% (active)
COc1cc(/C=C/C(=O)N2CCN(C(=O)/C=C/c3cc(OC)c(OC)c(OC)c3)CC2)cc(OC)c1OC	104%

SMILES	growth
CCN(CC)CCOC(=O)C(c1ccccc1)(c1ccccc1)C(C)C	90.2%
C=C[C@@H]1C[C@H](O)Cc2c(C)cc(C)cc2N1	97.6%
N=C(N)c1ccc(-c2cc(Cl)cc(Cl)c2)cn1	97.6%
CCCCCCCCCCCCNC(=O)[C@H]1CSC(c2ccsc2)N1 (stereo partly drawn)	-52.9% (active)
O=C(NCc1cn(Cc2cccc(Oc3ccccc3)c2)nn1)c1cccnc1Nc1ccc(F)cc1	69.4%
CCN1CCN(CC(=O)N2c3cccc4cccc(c34)N(C(=O)CN3CCN(CC)CC3)C2c2cn(-c3ccccc3)nc2-c2cccc([N+](=O)[O-])c2)CC1	13.7%
O=S(=O)(NCCCNc1nccc(-n2ccc3cccnc32)n1)c1ccc(Br)cc1	108%
COC(=O)C(Sc1ccc(Cl)cc1)C1SC(=S)N(Cc2ccccc2)C1=O (stereo not drawn)	97.3%
Cc1ccc2[nH]c(=O)c3c(c2c1)Oc1ncn2nc(-c4ccco4)nc2c1C3c1ccc(Cl)cc1 (stereo not drawn)	93.3%
c1ccc(-c2cn(-c3ccccc3)c(-c3ccccc3)n2)cc1	77.6%
CCN(CC)CCCC(C)Nc1c2ccc(Cl)cc2nc2cc(OC)c(OC)cc12 (stereo not drawn)	21%
CN(C)c1cccc2c(S(=O)(=O)/N=C(\N)Nc3nc4ccccc4s3)cccc12	66.6%
O=C(Nc1ccc(Cl)c(Cl)c1)NS(=O)(=O)c1cnccc1Oc1ccc(F)cc1	39.3%
Cc1ccc2nc(Cl)cc(=O)n2c1	107%
Cn1ccc(=O)c(S(N)(=O)=O)c1	95.6%
COc1ccc(-c2c(N)n[nH]c2-c2cc3c(c(OC)c2OC)OCO3)cc1	96.8%
CC(=O)Oc1csc(N(C(C)=O)c2cccc(C(F)(F)F)c2)n1	94.7%
C=C1CCC2C3(C)COC(C)(C)OC3CCC2(C)C1C/C=C1/C(=O)OCC1Oc1ccccc1OC (stereo not drawn)	92.2%
COc1ccc(/C=C\c2cc(OC)c(OC)c(OC)c2)cc1OC(=O)c1cccc(Cn2cc(CCOC(=O)c3cccc(Cn4nnc5c4C(=O)c4ccccc4C5=O)c3)nn2)c1	33.1%

What follows are compounds tested on NCI-H226 lung in the same assay as above. Conditions: 10 µM unless noted.

SMILES	growth
CCCCN(CCCC)c1ccc(C(=N)c2ccc(N(CCCC)CCCC)cc2)cc1	-90.7% (active)
Clc1ccc(-c2nc3ccccc3s2)cc1Cl	87.2%
Cc1nc2c3c(ncn2n1)Oc1c(c(=O)[nH]c2ccccc12)C3c1ccc(Cl)cc1 (stereo not drawn)	98%
O=C(NNC(=S)Nc1ccccc1)c1cc2ccc1CCc1ccc(cc1)CC2	78.9%
O=C(Nc1ccc2c(c1)OCCO2)C(=O)c1c[nH]c2ccccc12	82.7%
COc1ccc2c(c1)C(c1cc(OC)c3c(c1)OCO3)C1=C(COC1=O)N2 (stereo not drawn)	27.5%
Fc1ccc(Nc2nc(NCCNc3ccnc4cc(Cl)ccc34)nc(N3CCOCC3)n2)cc1	94.8%
S=c1[nH]nc(-c2cc3ccc2CCc2ccc(cc2)CC3)n1-c1ccccc1	107%
CC(C)(C)NCCC(O)c1cc2c(Cl)cc(Cl)cc2c2cc(C(F)(F)F)ccc12 (stereo not drawn)	-73.8% (active)
COc1ccc2cc(-c3ccc(-c4ccc(C(=N)N)cc4)s3)ccc2c1	102%
CCN(CC)CCC(CNc1c2ccc(Cl)cc2nc2ccc(OC)cc12)c1ccccc1 (stereo not drawn)	13.9%
Cc1ccc(S(=O)(=O)C2=C3C(=C(c4ccccc4)c4ccccc43)CN(S(=O)(=O)c3ccc(C)cc3)C2)cc1	79.1%
Cc1ccc(S(=O)(=O)NCCNc2nccc(-c3c(-c4cccc(N)c4)nc4sccn34)n2)cc1	79.6%
CC(C)NCCCNC1=C(Cl)C(=O)c2ccccc2C1=O	93.1%
COc1cccc(CC(C)=C(c2ccc(OCCN(C)C)cc2)c2ccc(OCCN(C)C)cc2)c1	31.3%
S=c1[nH]nc(-c2cc3ccc2CCc2ccc(cc2)CC3)n1C1CC1	108%
COc1ccc(Nc2[nH]n3c(=O)cc(-c4ccccc4)nc3c2C(=O)Nc2ccc(C)cc2)c(OC)c1	87.4%
O=c1[nH]c2ccc(Br)cc2c2c1C(c1ccc(Cl)cc1)c1c(ncn3nc(-c4ccco4)nc13)O2 (stereo not drawn)	65.5%
COc1cc(-c2nn(-c3cccc(NC(=O)Nc4cc(C(F)(F)F)cc(C(F)(F)F)c4)c3)cc2-c2ccncc2)ccc1Cl	8.68% (active)
COc1cc(/C=C/C(=O)N2CCN(C(=O)/C=C/c3cc(OC)c(OC)c(OC)c3)CC2)cc(OC)c1OC	100%

SMILES	growth
CCN(CC)CCOC(=O)C(c1ccccc1)(c1ccccc1)C(C)C	92.9%
C=C[C@@H]1C[C@H](O)Cc2c(C)cc(C)cc2N1	104%
N=C(N)c1ccc(-c2cc(Cl)cc(Cl)c2)cn1	82.4%
CCCCCCCCCCCCNC(=O)[C@H]1CSC(c2ccsc2)N1 (stereo partly drawn)	-74.1% (active)
O=C(NCc1cn(Cc2cccc(Oc3ccccc3)c2)nn1)c1cccnc1Nc1ccc(F)cc1	88.5%
CCN1CCN(CC(=O)N2c3cccc4cccc(c34)N(C(=O)CN3CCN(CC)CC3)C2c2cn(-c3ccccc3)nc2-c2cccc([N+](=O)[O-])c2)CC1	-28.3% (active)
O=S(=O)(NCCCNc1nccc(-n2ccc3cccnc32)n1)c1ccc(Br)cc1	96.5%
COC(=O)C(Sc1ccc(Cl)cc1)C1SC(=S)N(Cc2ccccc2)C1=O (stereo not drawn)	116%
Cc1ccc2[nH]c(=O)c3c(c2c1)Oc1ncn2nc(-c4ccco4)nc2c1C3c1ccc(Cl)cc1 (stereo not drawn)	92.4%
c1ccc(-c2cn(-c3ccccc3)c(-c3ccccc3)n2)cc1	93.4%
CCN(CC)CCCC(C)Nc1c2ccc(Cl)cc2nc2cc(OC)c(OC)cc12 (stereo not drawn)	32.3%
CN(C)c1cccc2c(S(=O)(=O)/N=C(\N)Nc3nc4ccccc4s3)cccc12	69.8%
O=C(Nc1ccc(Cl)c(Cl)c1)NS(=O)(=O)c1cnccc1Oc1ccc(F)cc1	74.9%
Cc1ccc2nc(Cl)cc(=O)n2c1	108%
Cn1ccc(=O)c(S(N)(=O)=O)c1	108%
COc1ccc(-c2c(N)n[nH]c2-c2cc3c(c(OC)c2OC)OCO3)cc1	99.9%
CC(=O)Oc1csc(N(C(C)=O)c2cccc(C(F)(F)F)c2)n1	93.3%
C=C1CCC2C3(C)COC(C)(C)OC3CCC2(C)C1C/C=C1/C(=O)OCC1Oc1ccccc1OC (stereo not drawn)	79.7%
COc1ccc(/C=C\c2cc(OC)c(OC)c(OC)c2)cc1OC(=O)c1cccc(Cn2cc(CCOC(=O)c3cccc(Cn4nnc5c4C(=O)c4ccccc4C5=O)c3)nn2)c1	58.4%

Source: PubChem BioAssay (NCI)
